Experimental data taken from PubChem BioAssay (NCATS).
Records with an inconclusive call do not appear. The source made the active and inactive calls. The call rests on the fitted dose curve; in most records, active means well fitted curve in the direction sought with a large enough effect; inconclusive means small, poorly fitted or top-dose-only effect, or another doubt; inactive means no such curve, though single readings can be large; an effect the other way counts as inactive or inconclusive.

Experiments:
[1] = SW1088 Cancer Cell Toxicity qHTS against the NCATS CANVASS Library (AID 1347350); further: nearly all actives have a fitted effect of over 75% in size
In short: (§1)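 1000 cells/well seeded and rested 4 h at 37 °C before pin transfer of compounds in an 11-pnt series. Exposure 72 h at 37 °C/5% CO2; viability by CellTiter-Glo luminescence after 15 min at room temperature.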

[2] = U-118MG Cancer Cell Toxicity qHTS against the NCATS CANVASS Library (AID 1347351)
In short: as §1

[3] = COV-362 Cancer Cell Toxicity qHTS against the NCATS CANVASS Library (AID 1347352)
In short: (§2)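 qHTS cytotoxicity: compounds tested in 11 concentrations on 1000 seeded cells per well over 72 h; bortezomib served as control; signal from CellTiter-Glo luminescence.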

[4] = A2780 Cisplatin Sensitive Ovarian Cancer Cell Toxicity qHTS against the NCATS CANVASS Library (AID 1347353); conditions: A2780 ovarian cancer viability, ATPLite luminescence, 72 h; at 15.4 µM (top of the series); further: nearly all actives have a fitted effect of over 60% in size
In short: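 Seventy-two-hour exposure of cisplatin-sensitive A2780 ovarian cells to an 11-concentration qHTS series; cytotoxicity is inferred from loss of ATPLite luminescence. Bortezomib titration served as positive control.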

[5] = UWB1.289-WTBRCA1 Cancer Cell Toxicity qHTS against the NCATS CANVASS Library (AID 1347354)
In short: as §2

[6] = HEK-293 Cancer Cell Toxicity qHTS against the NCATS CANVASS Library (AID 1347355); conditions: HEK-293 viability, CellTiter-Glo luminescence, 72 h; at 15.4 µM (top of the series); further: nearly all actives have a fitted effect of over 65% in size
In short: as §2

[7] = HPAF-II 24hr Apoptosis Induction qHTS against the NCATS CANVASS Library (AID 1347356)
In short: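 Apoptosis induction in HPAF-II pancreatic cancer cells is measured as caspase-3/7 luminescence after a 24-hour exposure to compounds.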

[8] = HEK293 18hr Apoptosis Induction qHTS against the NCATS CANVASS Library (AID 1347357)
In short: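 Caspase-3/7 luminescence (DEVD substrate, Caspase-Glo) after 18 h compound exposure of HEK293 cells, 500 cells/well; 11-point series; doxorubicin titration as control.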

[9] = HPAF-II 12hr Apoptosis Induction qHTS against the NCATS CANVASS Library (AID 1347358)
In short: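 Apoptosis in HPAF-II pancreatic cancer cells is scored as caspase 3/7 luminescence following a 12-hour exposure to an 11-point compound series.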

[10] = HEK293 24hr Apoptosis Induction qHTS against the NCATS CANVASS Library (AID 1347359)
In short: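 Caspase-3/7 activation measured as luminescence from the DEVD-based Caspase-Glo reagent, 15 min at room temperature, following 24-hour compound treatment of HEK293 cells.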

Measured: outcome

C[C@@H]1O[C@@H](OC[C@H]2O[C@@H](Oc3c(-c4ccc(O)c(O)c4)oc4cc(O)cc(O)c4c3=O)[C@H](O)[C@@H](O)[C@@H]2O)[C@H](O)[C@H](O)[C@H]1O
inactive: all assays above
